Measured values from PubChem BioAssay AID743287 (Broad Institute, 2014).
Among all 370,000 compounds or so, about 2,300 (0.62%) were called active.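 How the source made its calls: active means lowest replicate activation of at least 40%, so every replicate reaches that level; inactive means the rest.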 The list comes from a sample in which actives are over-represented; it also holds similar structures and randomly drawn compounds.

Assay: primary screen for activators of insulin secretion dependent on glucose, INS-1E cells, GLuc reporter luminescence (AID 743287);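 further: 0% = median of neutral control wells and 100% = median of IBMX positive control wells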
Details: INS-1E GLuc reporter insulin secretion, 2-3 h, at 16.6 µM, active compounds read high

activation, active:
CCOC(=O)c1sc2nc(C)[nH]c(=O)c2c1C 49.9%
C=CS(=O)c1sc(Cl)c(N2CCOCC2)c1[N+](=O)[O-] (stereo not drawn) 99.9%
COc1ccc(CCNC(=O)NS(=O)(=O)c2ccc(C)cc2)cc1OC 58.1%
C=CCn1cc(Cl)cc(C(=O)Nc2ccccc2)c1=O 98.4%
C=CCSc1nc2c(c(=O)[nH]1)C(C(C)C)C(C#N)=C(N)O2 (stereo not drawn) 71.8%
COc1ccc(C2CC(=O)Nc3sc(=N)c4c(N)c(C#N)c(N)nc4c32)cc1OC (stereo not drawn) 70.3%
CCCN1Cc2cccc(C(=O)NCc3ccccc3)c2C1=O 72.4%

activation, inactive:
O=C(CCN1C(=O)C2C3C=CC(C3)C2C1=O)Nc1ccccc1F (stereo not drawn) 3.2%
C[C@H]1CN([C@@H](C)CO)C(=O)c2c(c3ccccc3n2C)-c2ccccc2CO[C@@H]1CN(C)C(=O)Nc1ccnc(N2CCOCC2)c1 -10.3%
CC=CCn1c(SCCCc2ccccc2)nc2c1c(=O)[nH]c(=O)n2C 3.95%
C[C@@H]1CN([C@@H](C)CO)S(=O)(=O)c2ccc(-c3ccncc3)cc2O[C@@H]1CN(C)C(=O)C1CCC1 7.69%
COc1ccc2c3c(n(C)c2c1)[C@H](CO)N(Cc1ccccc1)CC31CCN(C)CC1 15.2%
O=C(NCC1CCCCC1)c1cc(S(=O)(=O)N2CCCCC2)ccc1N1CCOCC1 -3.7%
N#Cc1cccc(-c2ccc([C@H]3[C@@H](CO)N[C@@H]3CNC(=O)C3CCC3)cc2)c1 7.07%
COc1ccc(C#Cc2cnc3c(c2)C(=O)N([C@H](C)CO)C[C@@H](C)[C@H](CN(C)C(=O)Nc2cccc(OC)c2)O3)cc1 6.97%
CCCN(C)C[C@@H]1OCCCC[C@H](C)Oc2ccc(NS(=O)(=O)c3ccc(C)cc3)cc2C(=O)N([C@H](C)CO)C[C@@H]1C 7.05%
O=C(c1ccc(F)cc1)N1CC(=O)N2[C@@H](CO)[C@@H](c3ccc(C#Cc4ccc(F)cc4)cc3)[C@@H]2C1 -24.9%
O=C(C[C@H]1CC[C@H](NC(=O)CCN2CCCCC2)[C@@H](CO)O1)Nc1ccccc1 33.8%
CNC[C@@H]1Oc2ccc(N(C)C)cc2CC(=O)N(C)C[C@@H]1C 2%
CC(=O)Nc1cc(-c2cccc(CO)c2)cn2c(-c3cccc(C(F)(F)F)c3)cnc12 -3.82%
O=C(NCC[C@@H]1CC[C@H](NC(=O)C2CCCCC2)[C@@H](CO)O1)Nc1ccc(Cl)cc1 -11.1%
O=C1N[C@H](c2ccccc2)COCc2cn(nn2)CC[C@@H]1Cc1ccc(Cl)cc1 5.93%
CO[C@H]1CN(C)C(=O)c2ccc(NC(=O)c3cc(C)on3)cc2OC[C@@H](C)NC[C@@H]1C 14.3%
CC(C)C#Cc1ccc([C@H]2[C@@H](C#N)N(C(=O)CN(C)C)[C@H]2CO)cc1 1.29%
O=C(C[C@H]1C[C@H]2c3cc(NC(=O)NC4CCCC4)ccc3O[C@H]2[C@@H](CO)O1)NCc1ccc(-c2ccccc2)cc1 -0.703%
CC1CN(Cc2ccco2)C(=S)N(c2ccccc2)C1=O (stereo not drawn) 10.7%
C[C@H](CO)N1C[C@H](C)[C@H](CN(C)S(C)(=O)=O)Oc2ncc(C#CCN(C)C)cc2C1=O 18.2%
COc1ccccc1CCn1cnc(-c2ccccc2)c1C(C)C 40.3%
